Experiment [1] can be described thus: Quantitative High-Throughput drug screen in 47 multiple myeloma cell lines against the NCATS MIPE library collection: Karpas620_DSMZ cell viability assay (AID 1918959). Further: nearly all actives have a fitted effect of over 30% in size. Further: potency means the concentration at half of the fitted maximal effect. An outline of the steps:
(§1)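 Viability readout: CellTiter-Glo luminescence following 5 min room-temperature incubation with reagent. Prior exposure: 48 h, 37C, humidified 5% CO2, 500 cells per well.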

A short description of experiment [2]: Quantitative High-Throughput drug screen in 47 multiple myeloma cell lines against the NCATS MIPE library collection: KMM1_JCRB cell viability assay (AID 1918960). Further: nearly all actives have a fitted effect of over 30% in size. Further: potency means the concentration at half of the fitted maximal effect.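 On viability (% of DMSO): 100% = DMSO-treated cells and 0% = medium-only wells.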 An outline of the steps:
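ATP readout (CellTiter-Glo), 48 h drug incubation, 37 °C/5% CO2, 500 cells per well; normalisation to DMSO (100%) and media-only (0%) controls.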

A short description of experiment [3]: Quantitative High-Throughput drug screen in 47 multiple myeloma cell lines against the NCATS MIPE library collection: Karpas417_ECACC cell viability assay (AID 1918961). Further: potency means the concentration at half of the fitted maximal effect. The note with it: Karpas417 myeloma viability, CellTiter-Glo ATP luminescence, 48 h; viability (% of DMSO): at 45.8 µM (top of the series). The gist of the method: (§2)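 Approved and investigational drugs from MIPE 4.0 were added by pin tool to 500 cells per well. After 48 hours at 37C, ATP-based CellTiter-Glo luminescence indicated remaining viability.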
Background: In ATP-based viability assays light output follows the ATP content of the culture.

Experiment [4] is described as follows: Quantitative High-Throughput drug screen in 47 multiple myeloma cell lines against the NCATS MIPE library collection: INA6_PLB cell viability assay (AID 1918965; further: nearly all actives have a fitted effect of over 55% in size; further: potency means the concentration at half of the fitted maximal effect). The gist of the method:
as §2

Experiment [5] can be described thus: Quantitative High-Throughput drug screen in 47 multiple myeloma cell lines against the NCATS MIPE library collection: H1112_PLB cell viability assay (AID 1918967; further: nearly all actives have a fitted effect of over 30% in size; further: potency means the concentration at half of the fitted maximal effect). An outline of the steps: (§3)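 Myeloma cell lines, 500 cells per well, exposed to MIPE 4.0 library compounds for 48 h at 37C, 5% CO2. Viability from ATP by CellTiter-Glo luminescence; normalised to DMSO (100%) and media-only (0%) wells.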

Experiment [6] is described as follows: Quantitative High-Throughput drug screen in 47 multiple myeloma cell lines against the NCATS MIPE library collection: Karpas25_ECACC cell viability assay (AID 1918968; further: nearly all actives have a fitted effect of over 35% in size; further: potency means the concentration at half of the fitted maximal effect). An outline of the steps: as §3
A short description of experiment [7]: Quantitative High-Throughput drug screen in 47 multiple myeloma cell lines against the NCATS MIPE library collection: KMS27_JCRB cell viability assay (AID 1918970). Further: nearly all actives have a fitted effect of over 30% in size. Further: potency means the concentration at half of the fitted maximal effect. An outline of the steps: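 Viability inhibition screen, 48 h compound exposure, luminescent ATP read-out.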
Experiment [8] in a line: Quantitative High-Throughput drug screen in 47 multiple myeloma cell lines against the NCATS MIPE library collection: KMS12PE_JCRB cell viability assay (AID 1918972). Further: nearly all actives have a fitted effect of over 30% in size. Further: potency means the concentration at half of the fitted maximal effect. The gist of the method:
as §2

The nature of experiment [9]: Quantitative High-Throughput drug screen in 47 multiple myeloma cell lines against the NCATS MIPE library collection: KMS26_JCRB cell viability assay (AID 1918975). Further: nearly all actives have a fitted effect of over 45% in size. Further: potency means the concentration at half of the fitted maximal effect. An outline of the steps:
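Luminescent ATP measurement with CellTiter-Glo gives viability, scaled between DMSO-only wells (100%) and media-only wells (0%). Cells, 500 per well, faced library compounds for 48 hours at 37C.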

A short description of experiment [10]: Quantitative High-Throughput drug screen in 47 multiple myeloma cell lines against the NCATS MIPE library collection: MOLP8_DSMZ cell viability assay (AID 1918977). Further: nearly all actives have a fitted effect of over 45% in size. The gist of the method: (§4)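 MIPE 4.0 approved/investigational drugs; 500 cells/well; 48 h 37 °C humidified 5% CO2; CTG luminescence readout; DMSO = 100%, media = 0% viability.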
Experiment [11] can be described thus: Quantitative High-Throughput drug screen in 47 multiple myeloma cell lines against the NCATS MIPE library collection: OCIMY1_PLB cell viability assay (AID 1918979). Further: nearly all actives have a fitted effect of over 35% in size. An outline of the steps: as §4
Experiment [12] in a line: Quantitative High-Throughput drug screen in 47 multiple myeloma cell lines against the NCATS MIPE library collection: MM1R_ATCC cell viability assay (AID 1918981). Further: nearly all actives have a fitted effect of over 35% in size. Further: potency means the concentration at half of the fitted maximal effect. The gist of the method: as §4
Experiment [13] in a line: Quantitative High-Throughput drug screen in 47 multiple myeloma cell lines against the NCATS MIPE library collection: LP1_DSMZ cell viability assay (AID 1918982). Further: nearly all actives have a fitted effect of over 35% in size. Further: potency means the concentration at half of the fitted maximal effect. The gist of the method:
as §4

A short description of experiment [14]: Quantitative High-Throughput drug screen in 47 multiple myeloma cell lines against the NCATS MIPE library collection: KHM11_PLB cell viability assay (AID 1918962). Further: nearly all actives have a fitted effect of over 35% in size. Further: potency means the concentration at half of the fitted maximal effect. An outline of the steps: as §1
Experiment [15] is described as follows: Quantitative High-Throughput drug screen in 47 multiple myeloma cell lines against the NCATS MIPE library collection: JIM3_ECACC cell viability assay (AID 1918963; further: nearly all actives have a fitted effect of over 35% in size; further: potency means the concentration at half of the fitted maximal effect). The gist of the method:
as §1

Experiment [16] in a line: Quantitative High-Throughput drug screen in 47 multiple myeloma cell lines against the NCATS MIPE library collection: JJN3_DSMZ cell viability assay (AID 1918966; further: potency means the concentration at half of the fitted maximal effect; nearly all actives have a fitted effect of over 50% in size). The gist of the method:
as §3

A short description of experiment [17]: Quantitative High-Throughput drug screen in 47 multiple myeloma cell lines against the NCATS MIPE library collection: KMS20_JCRB cell viability assay (AID 1918973). Further: nearly all actives have a fitted effect of over 45% in size. Further: potency means the concentration at half of the fitted maximal effect. An outline of the steps:
as §3

A short description of experiment [18]: Quantitative High-Throughput drug screen in 47 multiple myeloma cell lines against the NCATS MIPE library collection: MMM1_PLB cell viability assay (AID 1918976). The note with it: MMM1 myeloma cells viability, CellTiter-Glo, 48 h. An outline of the steps: as §4
Experiment [19] is described as follows: Quantitative High-Throughput drug screen in 47 multiple myeloma cell lines against the NCATS MIPE library collection: MM1S_ATCC cell viability assay (AID 1918980). Further: nearly all actives have a fitted effect of over 45% in size. Further: potency means the concentration at half of the fitted maximal effect. The gist of the method: as §4
A short description of experiment [20]: Quantitative High-Throughput drug screen in 47 multiple myeloma cell lines against the NCATS MIPE library collection: KMS21BM_JCRB cell viability assay (AID 1918974). Further: potency means the concentration at half of the fitted maximal effect. The gist of the method:
as §3

Inconclusive results are not listed. Calls of active or inactive are those of the source. The call rests on the fitted dose curve; in most records, active means well fitted curve in the direction sought with a large enough effect; inconclusive means small, poorly fitted or top-dose-only effect, or another doubt; inactive means no such curve, though single readings can be large; an effect the other way counts as inactive or inconclusive.

Consider `CCCC(C)(COC(N)=O)COC(=O)NC(C)C` (centres undefined), for which the Potency entry in experiment [1], in experiment [2], in experiment [4], in experiment [5], in experiment [6] and in experiment [7] was “inactive” in each case. The Potency result in [8], in experiment [9], in experiment [10], in experiment [11], in [12] and in experiment [13] was “inactive” each time. For the same compound, in experiment [3], the viability (% of DMSO) is 64.9% (active).
In the case of `Cc1sc2c(c1C)C(c1ccc(Cl)cc1)=N[C@@H](CC(=O)OC(C)(C)C)c1nnc(C)n1-2`, the Potency is 132 nM (active) in [1]; 66.2 nM (active) in [2]; 8.3 nM (active) in experiment [14]; 1660 nM (active) in experiment [15]; 29.6 nM (active) in [4]; 296 nM (active) in experiment [16]. In addition, the Potency in experiment [5] was 6620 nM (active); in experiment [6], 526 nM (active); in experiment [7], 52.6 nM (active); in [8] it was 29.6 nM (active); in experiment [17] it was 1180 nM (active); in experiment [9] it was 526 nM (active). The Potency was 1050 nM (active) in experiment [18], 1320 nM (active) in [19], 332 nM (active) in experiment [12] and 1050 nM (active) in [13].
As to `CNC(=O)N1N=C(c2ccc(N)cc2)c2cc3c(cc2CC1C)OCO3` (centres undefined), the Potency in [3] is 1870 nM (active); in experiment [14], 2960 nM (active); in [15], 4690 nM (active); in experiment [4] it was 1180 nM (active); in experiment [16] it was 1320 nM (active); in experiment [6], 9350 nM (active). The Potency in [7] is 3320 nM (active); in experiment [8], 2350 nM (active); in experiment [20] it was 1480 nM (active); in experiment [9], 3320 nM (active); in experiment [18] it was 14800 nM (active); in [19] it was 16600 nM (active). Further, the Potency result in [5] and in experiment [11] was “inactive” in each case.
Consider `C#CCN(C)[C@H](C)Cc1ccccc1`, for which the Potency result in experiment [1], in experiment [14], in [15], in experiment [5], in [6] and in [8] was “inactive” in each case. Also, the Potency entry in experiment [17], in experiment [9], in experiment [11], in experiment [19] and in experiment [13] was “inactive” each time. Besides, the Potency was 8330 nM (active) in experiment [16] and 2960 nM (active) in experiment [18].
On to `O=C1CC[C@@]2(O)[C@H]3Cc4ccc(O)c5c4[C@@]2(CCN3CC2CC2)[C@H]1O5`, for which the Potency result in experiment [1], in experiment [2], in [3], in experiment [15], in experiment [5] and in experiment [6] was “inactive” in each case. The Potency entry in [7], in experiment [8], in experiment [9], in experiment [11], in experiment [19] and in experiment [13] was “inactive” in each case. Also, the Potency in experiment [4] is 8330 nM (active).
Consider `CC1=C2C[C@@H]3[C@@H](CC=C4C[C@@H](O)CC[C@@]43C)[C@@H]2CC[C@]12O[C@H]1C[C@H](C)CN[C@H]1[C@H]2C`, for which the Potency result in [1], in [2], in experiment [15], in experiment [4], in experiment [5] and in experiment [6] was “inactive” throughout. Also, the Potency result in experiment [7], in [8], in experiment [9], in experiment [10], in experiment [11] and in [13] was “inactive” each time. Besides, the Potency in experiment [17] was 46.9 nM (active); in [18], 9350 nM (active); in [12], 14800 nM (active).
On to `CNCC(O)c1ccc(O)cc1` (centres undefined), for which the Potency entry in [1], in [14], in [15], in experiment [4], in experiment [5] and in [7] was “inactive” in each case. Moreover, the Potency result in experiment [8], in experiment [10], in [11] and in [13] was “inactive” each time. In addition, the viability (% of DMSO) in experiment [3] was 80.8% (active). In addition, the results for the Potency in experiment [19] and in experiment [12] were 14800 nM (active) and 4180 nM (active), respectively.
As for `O=C(O)C(=O)c1cn(Cc2ccccc2)c2ccc(-c3ccc(OC(F)(F)F)cc3)cc12`, the Potency result in experiment [1], in experiment [2], in [7], in experiment [9], in experiment [11] and in experiment [12] was “inactive” in each case. For the same compound, in [13], the Potency entry was “inactive”. Also, the Potency is 18700 nM (active) in [15]; 14800 nM (active) in [5]; 16600 nM (active) in experiment [6]; 7430 nM (active) in [8]; 23500 nM (active) in experiment [19].

These data come from PubChem BioAssay (NCATS).
